Laboratory results: PubChem BioAssay AID2314 (National Center for Advancing Translational Sciences (NCATS), 2010)
Hit rate of the full screen: of about 300,000 compounds, about 37,000 (12%) were called active. Rule as the data show it: active = max response mostly above about 13% (no sharp cut-off); inactive = mostly below about 14%. Many of the other results were omitted from the sample, so actives are more common in it than they were.

Assay: Cycloheximide Counterscreen for Small Molecule Inhibitors of Shiga Toxin; also: read at 38.3 µM for the half of the compounds with a filed dose; 0% is about no effect
Conditions: cell reporter, cycloheximide protein synthesis inhibition counterscreen; active compounds read high

SMILES	max response
O=C(Nc1cccc(Cl)c1N1CCOCC1)c1cccnc1	6.59% (inactive)
COc1ccccc1/C=C/C(=O)NC(=S)N1CCOCC1	47.7% (active)
O=C(COc1ccc([N+](=O)[O-])cc1)Nc1ccc(N2CCCC2)cc1	-1.27% (inactive)
O=C(COc1ccc(S(=O)(=O)N2CCOCC2)cc1Cl)N1CCOCC1	-5.7% (inactive)
Cc1ccc(NC(=O)N2CCSc3ccccc32)cc1	21.8% (active)
CCN(CC)c1ccc(C(=O)NNC(=O)CCc2nc3ccccc3c(=O)[nH]2)cc1	8.34% (inactive)
Cn1c(=O)c2c(nc(Br)n2CCSc2nc3ccccc3o2)n(C)c1=O	-1.28% (inactive)
CCOC(=O)c1c(NC(=O)c2ccc(S(=O)(=O)N(C)CC3CCCO3)cc2)sc2c1CC(C)(C)NC2(C)C (centres undefined)	-4.44% (inactive)
O=C(CCS(=O)(=O)Cc1ccccc1)Nc1ccc2c(c1)OCCO2	-1.91% (inactive)
COc1ccccc1NC(=O)c1ccc2nc(N3C(=O)CCC3=O)sc2c1	7.91% (inactive)
CC/C(=N\NC(=S)NC(C)C)c1ccc(OC(F)F)cc1	7.39% (inactive)
CCCCCCn1cc(C(=O)O)c(=O)c2cc(F)c(N3CCCCC3)cc21	-0.584% (inactive)
Cc1cccc(-n2nc3c(c2NC(=O)c2cc4ccccc4o2)CS(=O)(=O)C3)c1	-5.35% (inactive)
Cc1ccc(CNC(=O)C2CCCN2S(=O)(=O)c2ccc3c(c2)C(C)(C)C(=O)N3C)cc1 (centres undefined)	-3.55% (inactive)
CC(C(=O)NCCc1ccc(S(N)(=O)=O)cc1)N1C(=O)CC(C)(C)Sc2ccccc21 (centres undefined)	-1.15% (inactive)
O=S(=O)(c1ccc(Cl)s1)N1CCC2(CC1)OCCO2	2.18% (inactive)
COc1ccc(-c2cn3ccsc3n2)cc1	42.7% (active)
O=C(COc1ccc(-n2cnnn2)cc1)Nc1ccccc1Cl	9.71% (inactive)
Cc1ccc(S(=O)(=O)N(C)CC(=O)OCC(=O)Nc2ccccc2)cc1	3.68% (inactive)
COCCNC(=O)CCCN1C(=O)c2ccccc2Sc2ncccc21	5.87% (inactive)
Cc1ccc(C(=O)NCCNC(=O)c2cnccn2)cc1	-0.952% (inactive)
COc1ccc(N=Nc2c(-c3ccc(OC)cc3)[nH]oc2=O)cc1	-1.85% (inactive)
Cc1nnc2n1N=C(c1ccccc1)CS2	-4.21% (inactive)
CC1CCN(C(=O)c2ccc3c(c2)NC(=O)CN3)CC1	-6.43% (inactive)
CCOC(=O)c1cc2c(nc1NC(=S)Nc1ccccc1)CC(C)(CC)OC2 (centres undefined)	-1.51% (inactive)

SMILES	max response
Cc1ccc(Cn2c(=N)c(S(=O)(=O)c3ccc(C)cc3)cc3c(=O)n4ccccc4nc32)cc1	-2.4% (inactive)
CCn1ccnc1CN(C)C(=O)c1cc(COc2ccc(-n3cncn3)cc2)on1	-1.13% (inactive)
CCOC(=O)c1c(C)[nH]c2c1-c1ccccc1C(=O)C2=O	12.4% (inactive)
Fc1ccc(CSc2nnc(-c3cc4c(s3)-c3ccccc3CC4)o2)cc1	1.49% (inactive)
O=C(NNS(=O)(=O)c1ccccc1)c1cnn(-c2ccc(Cl)cc2)c1C(F)(F)F	1.19% (inactive)
NNC(=O)CSc1nnc(-c2ccccc2)n1-c1ccccc1	-4.61% (inactive)
CCOCN(C(=O)Cn1c(C(C)O)nc2ccccc21)c1c(C)cccc1CC (centres undefined)	-4.33% (inactive)
COc1ccc(N(Cc2ccc(N(C)C)cc2)C(=O)c2ccc(S(C)(=O)=O)cc2)cc1	-1.82% (inactive)
CC(=O)Nc1ccc(-c2nc3ccccc3o2)cc1	35.3% (active)
O=C(COc1cccc(F)c1)Oc1ccc(C(=O)c2ccccc2)cc1	15.6% (inactive)
COc1ccc(C2=NN(C(=O)CCC(=O)O)C(c3cccs3)C2)cc1OC (centres undefined)	-1.52% (inactive)
O=C(Nc1cccnc1)c1cccc(S(=O)(=O)N2CCCC2)c1	3.36% (inactive)
CCCCOc1ccc(CSC(=N)N)cc1[N+](=O)[O-]	-3.27% (inactive)
C=CCn1c(=S)sc2c(=O)[nH]c(C)nc21	6.52% (inactive)
COc1ccc(CN2CCN(Cc3ccc(OC)c(OC)c3OC)CC2)cc1	-4.12% (inactive)
O=[N+]([O-])c1ccc2c(c1)Nc1nc3ccccc3nc1N2	22.7% (active)
Cc1c(NC(=O)c2c([N+](=O)[O-])cnn2C)c(=O)n(-c2ccccc2)n1C	-6.14% (inactive)
O=C(Nc1cccnc1)c1cc2cc(Br)ccc2oc1=O	-1.47% (inactive)
CCOC(=O)N1CCN(C(=O)CSc2ccc(Cl)cc2)CC1	20.3% (active)
COc1ccccc1Nc1ncc(C(C)=O)c(C)n1	17% (active)
CCOC(=O)C1CCCN(S(=O)(=O)c2ccc(-n3cnnn3)c(C)c2)C1 (centres undefined)	-3.27% (inactive)
COc1cc(OC)cc(C(=O)OCC(=O)Nc2ccc(F)cc2F)c1	1.53% (inactive)
CCn1c(Cc2cccs2)nnc1SCC(=O)c1ccc(C)cc1	35.4% (active)
CCOC(=O)c1c(-c2ccc(C)cc2)csc1/N=C(\C)C1=C(O)c2ccccc2C1=O	11.2% (active)
CSc1nc2sc3c(c2c(=O)[nH]1)CCc1ccccc1-3	-2.09% (inactive)

SMILES	max response
COc1ccc(S(=O)(=O)NC(C)C(=O)N2CCCCCC2)cc1 (centres undefined)	-0.827% (inactive)
CC1CCCN(c2ccc(C(=O)NCCc3ccccc3)cn2)C1 (centres undefined)	66.7% (active)
COc1ccc(OCCn2ccnc2C)cc1	-3.23% (inactive)
O=C(Cc1ccccc1)NC(=S)Nc1ccc(N2CCCCC2)cc1	20.2% (inactive)
COc1cc(C(C)=O)ccc1OC(=O)CN1C(=O)c2ccccc2C1=O	-2.6% (inactive)
COc1ccc(C(=O)N2CCC(C(=O)Nc3ccc(C)cc3)CC2)cc1	4.42% (inactive)
C=CCNc1cnn(-c2ccc(C)cc2)c(=O)c1Cl	66.7% (active)
CCOC(=O)c1ccc(COC(=O)c2cc(=O)[nH]c3ccccc23)o1	-2.02% (inactive)
CC(C)NS(=O)(=O)c1ccc(NC(=O)c2cccnc2)cc1	-3.02% (inactive)
CCNC(=O)CSc1nc(-c2ccccc2)cs1	44% (active)
C/C(=N\Nc1cccc(C(=O)O)c1)c1ccc2c(c1)Nc1ccccc1S2	31.5% (active)
CCOC(=O)C1(Cc2ccccc2C)CCCN(S(C)(=O)=O)C1 (centres undefined)	2.45% (inactive)
O=C(CSc1nc2ccc(Nc3nc(N4CCOCC4)nc(N4CCOCC4)n3)cc2s1)NCc1ccco1	-3.23% (inactive)
N#Cc1cccc(NC(=O)COC(=O)c2ccccc2C(=O)c2ccc(Cl)c([N+](=O)[O-])c2)c1	3.74% (inactive)
Cc1nn(-c2ccccc2)c(CC(C)(C)C(=O)O)c1C(=O)O	-4% (inactive)
COc1ccc(C(=O)NC(=S)Nc2ccc(Cl)cn2)cc1OC	-1.11% (inactive)
O=C(Cn1cnc2c(cnn2-c2ccc(F)cc2)c1=O)NCCc1ccccc1	-1.32% (inactive)
O=C(NCCCN1CCCCC1)C1CC(=O)N(CCc2ccccc2)C1 (centres undefined)	3.29% (inactive)
CC(=O)Nc1ccc(-c2csc(NC(=O)Nc3ccccc3)n2)cc1	10.8% (inactive)
O=C(Nc1ccncc1)Nc1ccc(F)cc1	21.6% (active)
COc1ccccc1N1CCN(S(=O)(=O)CCNC(=O)c2ccc(OC(C)C)cc2)CC1	-4.03% (inactive)
O=C(CP(=O)(c1ccccc1)c1ccccc1)N1CCOCC1	-5.81% (inactive)
Cn1c(=O)c2c(-c3cccc(Br)c3)c(C#N)c(N)nc2n(C)c1=O	1.41% (inactive)
Cc1c(CCC(=O)O)c(=O)oc2cc3occ(-c4ccccc4)c3cc12	-1.34% (inactive)
CC(=O)Nc1ccc(Oc2ccc3c(c2)C(=O)NC3=O)cc1	-1.54% (inactive)

SMILES	max response
CCCOc1cccc(C(=O)NCCCNC(=O)c2cccnc2)c1	-1.77% (inactive)
Cn1c(N2CCOCC2)c(C=O)c2ccccc21	-2.7% (inactive)
Cc1cc(C(=O)NCCCc2ccccc2)no1	13.1% (active)
COc1ccc(N(Cc2ccccc2)S(=O)(=O)c2cccc(C(=O)O)c2)cc1	-3.66% (inactive)
Cn1cc(C(=O)c2ccc(Cl)cc2Cl)cc1C(=O)NN	-5.78% (inactive)
CSCC[C@H](NC(=O)N1CCn2c1nc1ccccc12)C(=O)NCc1ccc2c(c1)OCO2	0.519% (inactive)
CCOc1ccc2nc(N(CCCN(C)C)C(=O)c3ccc(C(=O)c4ccccc4)cc3)sc2c1	-2.35% (inactive)
CC(C)n1c(NCc2c[nH]c3ccccc23)nc2ccccc21	5.28% (inactive)
Cc1ccc(S(=O)(=O)N(Cc2cc3ccccc3[nH]c2=O)CC2CCCO2)cc1 (centres undefined)	-1.24% (inactive)
Cc1ccc(-c2c3c(=O)n(C)c(=O)n(C)c3cn2-n2cnnc2)cc1	0.742% (inactive)
Cc1cc(C(=O)N/N=C/c2ccc(O)c([N+](=O)[O-])c2)c(C)n1-c1ccc(F)cc1	24.9% (active)
COC(=O)c1ccc(Nc2ncnc3sccc23)cc1	39.2% (active)
O=C(CSc1ccc(/C=N/NC(=O)c2cccc(F)c2)o1)Nc1ccccc1	47.1% (active)
COc1ccccc1-c1sc2ccccc2c1-c1ccc(C(C)=O)cc1	25.3% (active)
O=C(N/N=C/c1ccc(OCc2ccccc2)cc1)c1ccc(O)cc1	18.7% (inactive)
CCOC(=O)N1CCN(CC(=O)Nc2cc(C)nn2-c2nc3ccccc3s2)CC1	2.1% (inactive)
O=C(CCS(=O)(=O)c1ccccc1)NC1CCCC1	49.1% (active)
CC(C)n1c(=O)[nH]c2cc(C(=O)Nc3ccccc3)ccc21	-2.19% (inactive)
CCCCC(CCC(=O)Nc1ccc(C(=O)OCC)cc1)C(=O)O (centres undefined)	0.691% (inactive)
O=C(Nc1ccc2c(c1)CCC2)c1cccc(S(=O)(=O)N2CCN(c3ccc(F)cc3)CC2)c1	18.6% (active)
O=C(CSc1nnc(-c2c[nH]c3ccccc23)o1)c1ccccc1	8.16% (inactive)
O=C1Cc2ccccc2Sc2ccc(Cl)cc21	7.71% (inactive)
COc1ccc(CCNC(=O)CSCc2ccc(Br)cc2)cc1OC	1.16% (inactive)
N#Cc1c(-c2ccccc2)nc(SCc2ccc([N+](=O)[O-])cc2)[nH]c1=O	-1.84% (inactive)
